PubChem BioAssay (NCI)
This is part of a sample that, as a whole, favours compounds with a hit. Of some 83,000 tested, about 20% had one in any assay.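 The test compound was applied at a single concentration to cells in 96-well plates for 48 hours, and percent growth was recorded.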 Values without a mark were called inactive. Active and inactive are the calls of the source. How the source made its calls: active means growth percent below 10; inactive means the rest.

What follows are molecules tested on HL-60(TB) leukemia (assay: NCI-60 one-dose screen, 48 h (100 = growth as untreated, 0 = no growth, -100 = all killed)). Conditions: 10 µM unless noted.
Cc1ccc(/C=C(/C#N)n2nnc3cccc(F)c32)cc1 was tested, and the growth was -18.2% (active). Work on O=c1cc(Cl)[nH]c(=O)[nH]1 yielded a growth of 91.7%. In the case of COc1ccc(-c2nc(SCCC(C)C)nc(N/N=C\c3ccccc3O)c2C#N)cc1, the growth is reported as 83.6%. With NC(=O)SCC(=O)Nc1ccc(S(N)(=O)=O)cc1 the growth was 103%. Molecule CC(SC(C)C(=O)N/N=C/c1cccc(Cl)c1)C(=O)N/N=C\c1cccc(Cl)c1 (stereo not given) has a growth of 82.8%. In the case of CCOC(=O)c1c2c(c(C)n1Cc1ccc(OC)cc1)-c1nc(N)ncc1CC2, the growth is reported as 68.8%. Work on COc1ccc(-c2nn(-c3ccc(NC(=O)c4ccc(Cl)c(Cl)c4)cc3)cc2-c2ccncc2)cc1Cl yielded a growth of 13.5%. For CN(C)c1ccc(/C=C/C2=[N+](C)c3ccccc3C2(C)C)cc1, the growth was -18.4% (active). COc1ccc(/C=C/C(=O)c2c(O)c(C)c(O)c3c2OC2=CC(O)=C(C(C)=O)C(=O)[C@]23C)cc1 was tested, and the growth was -34.6% (active). O=c1oc2c(cc1-c1ccccc1)c[n+]([O-])c1ccccc21 showed a growth of 97.7%. For CCOC(=O)Nc1nccs1, the growth was 100%. In the case of COc1cc2nc(N3CCC[C@H](NC4=CC(=O)c5ccccc5C4=O)C3)nc(N)c2cc1OC, the growth is reported as -64.6% (active). For Cc1cnc(C=O)c2cccc([N+](=O)[O-])c12, the growth was 66.1%. In the case of Cc1ccc2c(n1)C(=O)C(Cl)=C(Nc1ccccc1C(C)C)C2=O, the growth is reported as -15.3% (active). Molecule O=S(c1ccccc1)c1ccc2nnnn2n1 (stereo not given) has a growth of 42.5%. In the case of CN(C)c1ccc2nc3ccc(=[N+](C)C)c([N+](=O)[O-])c-3sc2c1, the growth is reported as 2.66% (active). Work on COc1ccc(Cn2nc(-c3ccccc3)c3c2CCc2cnoc2-3)cc1 yielded a growth of 69.4%. For O=c1cc(CP(=O)(O)O)c2cc(O)c(-c3ccccc3)cc2o1, the growth was 104%. CCN(CC)CCN1C(=O)c2c(c(C)c3c(oc4ccc(O)cc43)c2C)C1=O was tested, and the growth was -6.29% (active). Work on CCNc1nc(S(=O)(=O)CC)nc2ccccc12 yielded a growth of 91.8%. Nc1nc(Nc2ccccc2SSc2ccccc2Nc2nc(N)nc(-c3ccc(C(F)(F)F)cc3)n2)nc(-c2ccc(C(F)(F)F)cc2)n1 was tested, and the growth was -17% (active). With C=C1C(=O)O[C@H]2[C@H]1CC/C(Cn1cc(Cn3ccc4ccccc43)nn1)=C\CC[C@@]1(C)O[C@@H]21 the growth was -48.5% (active). For Cc1ccc(C2CC(c3cccc(Nc4ccncc4)c3)=NN2c2ccccc2)cc1 (stereo not given), the growth was -56.6% (active). With COC(=O)N/N=C/c1coc2ccc(Cl)cc2c1=O the growth was 105%. With CC(=O)Nc1nccs1 the growth was 103%. Work on Fc1ccc(CNCCNc2ncnc3c2cnn3-c2ccccc2)cc1 yielded a growth of 83.1%. In the case of COc1ccc(-c2[nH]c3ccc(OC)cc3c2C=C(C#N)C#N)cc1, the growth is reported as -43.1% (active). Work on O=S(=O)(Nc1cc(Sc2nc3ccccc3s2)c(O)c2ccccc12)c1ccc2ccccc2c1 yielded a growth of 71.6%. COc1ccc(Nc2nccc(N3CCN(c4c5ccc(Cl)cc5nc5ccc(OC)cc45)CC3)n2)cc1 showed a growth of 15.4%. For NNC(=O)CNC(=O)Nc1n[nH]c(=S)s1, the growth was 107%. C=CCNc1ccc2c3c(cccc13)C(=O)N(CC=C)C2=O showed a growth of 102%. In the case of Cc1ccc(Nc2nc(N)nc(CSCC(=O)NN)n2)cc1, the growth is reported as 20.5%. O=C(/C=C/c1ccccc1Cl)c1cccc(OCCCCOc2cccc(C(=O)/C=C/c3ccccc3Cl)c2)c1 was tested, and the growth was 105%. NS(=O)(=O)c1ccc(C(=O)N/N=C(\CS(=O)(=O)c2ccccc2)c2cc3cc(Br)ccc3o2)cc1 gave a growth of 115%. With CCCC(=O)Oc1ccc(CC)cc1 the growth was 97.6%. N#C/C(=C/C=C/c1cccc(Cl)c1)S(=O)c1ccccc1 (stereo not given) was tested, and the growth was -18.9% (active). c1ccc(CN2C(c3ccccc3)=Nc3ccccc3C2c2c[nH]c3ccccc23)cc1 (stereo not given) gave a growth of 19.6%. CCOC(=O)c1cc2c(n1Cc1cc(OC)cc(OC)c1Br)-c1nc(NC(C)=O)sc1CCC2 gave a growth of 43.1%. With Cc1ccc(-c2nc(N3CCCNCC3)c3oc(-c4ccccc4)nc3n2)cc1 the growth was -69.7% (active). Work on CC1=C(CCCOC(=O)NCCCl)C2=C(C)C3(CC3)[C@@](C)(O)C(=O)C2=C1 yielded a growth of 44.7%.
